Drawing on PubChem BioAssay (Tox21), this text covers Potency and outcome for 25 compounds.

Assay [1] has as its target Aryl hydrocarbon receptor (Homo sapiens) (UniProt P35869). Description: qHTS assay to identify small molecule that activate the aryl hydrocarbon receptor (AhR) signaling pathway (AID 743085). Also: nearly all actives have a fitted effect of over 15% in size. Also: potency is read from the fitted curve at half-maximal effect.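 As to activation: HG2L7.5c1 human HepG2 liver cells with stably integrated DRE-driven firefly reporter; series mostly up to about 70 µM.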 Put shortly:
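AhR agonist activity is inferred from enhanced light output of a DRE-controlled firefly luciferase reporter in HepG2 cells, measured with ONE-Glo following 24 h treatment at 37C.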
For orientation: In qHTS, concentration-response curves come from the screen itself.

Assay [2] in a line: qHTS assay to identify small molecule that activate the aryl hydrocarbon receptor (AhR) signaling pathway - cell viability counter screen (AID 743086).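 Also: HepG2 liver cells carrying the AhR DRE luciferase reporter; series mostly up to about 70 µM; nearly all actives have a fitted effect of over 45% in size.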 Put shortly:
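HepG2-AhR-luc (HG2L7.5c1) cells, 4000/well, were preincubated 5 h at 37C, exposed to compound in qHTS format for 24 hr at 37C, then given CellTiter-Fluor for 30 min; viability was read as fluorescence in the reporter wells.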

Assay [3] has as its target Peroxisome proliferator-activated receptor gamma (Homo sapiens) (UniProt P37231). Description: qHTS assay to identify small molecule agonists of the peroxisome proliferator-activated receptor gamma (PPARg) signaling pathway (AID 743094; active = well fitted activation curve with a large enough effect in the signal ratio in the repeat runs, not every such curve was filed as active; the % refers to the signal ratio; also: potency is read from the fitted curve at half-maximal effect). Put shortly: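 Fluorescence-based beta-lactamase readout in HEK293H PPARg UAS-bla cells after 17 h compound exposure (37C) and 1 h B/G FRET substrate incubation at room temperature.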

The target is the same in assay [4]. Description: qHTS assay to identify small molecule antagonists of the peroxisome proliferator-activated receptor gamma (PPARg) signaling pathway (AID 743191; calls by dose curve; also: series mostly up to about 63 µM; nearly all actives have a fitted effect of over 30% in size). Put shortly: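 GeneBLAzer PPARg UAS-bla HEK293H cells carrying a UAS-driven beta-lactamase reporter were plated at 3000 cells/well, preincubated 5 h at 37C, then given compound for 17 h at 37C; LiveBLAzer B/G FRET substrate was read after 1 h at room temperature.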

Assay [5] is described as follows: qHTS assay to identify small molecule antagonists of the peroxisome proliferator-activated receptor gamma (PPARg) signaling pathway - cell viability counter screen (AID 743194). Also: nearly all actives have a fitted effect of over 55% in size. Put shortly:
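PPARg-UAS-bla HEK293H cells were plated, rested 5 h at 37 C, then treated with compounds plus rosiglitazone (50 nM final) for 17 h at 37 C; viability was then read by CellTiter-Glo luminescence after 30 min at room temperature.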

Assay [6] in a line: qHTS assay for small molecule agonists of the antioxidant response element (ARE) signaling pathway (AID 743202; active = well fitted activation curve with a large enough effect in the signal ratio in the repeat runs, not every such curve was filed as active; the % refers to the signal ratio; also: potency is read from the fitted curve at half-maximal effect). Put shortly:
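Steps: seed ARE-bla HepG2 cells (2,000/well); incubate 5 h at 37 C; add compounds by pin tool; incubate 16 h at 37 C; add FRET substrate; read fluorescence after 2 h at RT.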

A short description of assay [7]: qHTS assay for small molecule agonists of the antioxidant response element (ARE) signaling pathway - cell viability counter screen (AID 743203; calls by dose curve; also: nearly all actives have a fitted effect of over 55% in size). Put shortly:
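Parallel cytotoxicity read-out for the ARE-bla screen: HepG2 reporter cells, 16 hrs with compounds, then CellTiter-Glo luminescence.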

Assay [8] in a line: qHTS assay for small molecule activators of the heat shock response signaling pathway - cell viability counter screen (AID 743209). Also: nearly all actives have a fitted effect of over 50% in size. Put shortly: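 To flag cytotoxic compounds, HSE-bla HeLa cells plated at 1500 cells/well were dosed for 5 h at 37 C, followed by the reporter FRET read and then CellTiter-Glo, with luminescence recorded 30 min after reagent addition.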
Assay [9] is described as follows: qHTS assay for small molecule activators of the heat shock response signaling pathway (AID 743210; active = well fitted activation curve with a large enough effect in the signal ratio in the repeat runs, with a control signal flat, not every such curve was filed as active; the % refers to the signal ratio;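 also: HeLa cells with beta-lactamase reporter driven by heat shock elements; series mostly up to about 63 µM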). Put shortly:
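Activation of heat shock element-controlled beta-lactamase expression is measured in HeLa cells by LiveBLAzer FRET fluorescence, with compound exposure lasting 5 h at 37 C and substrate loading 2.5 h at room temperature.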

Assay [10] in a line: qHTS assay to identify small molecule agonists of the peroxisome proliferator-activated receptor delta (PPARd) signaling pathway - cell viability counter screen (AID 743211). Also: nearly all actives have a fitted effect of over 55% in size. Put shortly:
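qHTS cell viability: PPARd-bla HEK293H; 17 h cpd, 37C; CellTiter-Glo, luminescence at 30 min RT.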

Inconclusive results are not listed. Unmarked numbers belong to inactive results. Activity calls are given as the source filed them. Unless noted, calls follow the shape of the dose curve; as a rule, active = well fitted curve in the direction sought with a large enough effect in the repeat runs; inconclusive = weak or mixed curves; inactive = no such curve, though single readings can be large; an effect the other way counts as inactive or inconclusive.

Chain of Aryl hydrocarbon receptor (Homo sapiens) (P35869 whole entry, looked up): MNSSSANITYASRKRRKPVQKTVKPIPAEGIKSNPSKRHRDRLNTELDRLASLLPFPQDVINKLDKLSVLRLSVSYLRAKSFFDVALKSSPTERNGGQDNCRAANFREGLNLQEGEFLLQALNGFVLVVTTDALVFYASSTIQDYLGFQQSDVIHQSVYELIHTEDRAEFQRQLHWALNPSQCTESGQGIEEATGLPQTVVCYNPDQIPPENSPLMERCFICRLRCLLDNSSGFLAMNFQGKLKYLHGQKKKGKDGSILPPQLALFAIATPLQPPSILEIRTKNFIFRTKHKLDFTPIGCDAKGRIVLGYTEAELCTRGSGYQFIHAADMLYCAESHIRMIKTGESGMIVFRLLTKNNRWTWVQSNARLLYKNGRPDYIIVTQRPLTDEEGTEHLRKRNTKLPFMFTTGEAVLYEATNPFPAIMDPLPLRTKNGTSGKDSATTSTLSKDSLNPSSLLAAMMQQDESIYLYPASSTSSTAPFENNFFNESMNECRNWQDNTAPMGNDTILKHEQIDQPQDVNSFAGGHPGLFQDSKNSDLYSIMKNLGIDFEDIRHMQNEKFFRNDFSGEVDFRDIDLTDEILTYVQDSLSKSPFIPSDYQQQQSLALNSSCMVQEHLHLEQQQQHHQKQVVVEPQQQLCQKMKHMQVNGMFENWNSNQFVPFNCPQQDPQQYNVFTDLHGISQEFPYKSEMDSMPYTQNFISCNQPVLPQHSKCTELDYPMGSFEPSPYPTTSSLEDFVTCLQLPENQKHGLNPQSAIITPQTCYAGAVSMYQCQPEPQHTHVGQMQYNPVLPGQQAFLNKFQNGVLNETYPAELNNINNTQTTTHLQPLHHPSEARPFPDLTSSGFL
Chain of Peroxisome proliferator-activated receptor gamma (Homo sapiens) (P37231 whole entry, looked up): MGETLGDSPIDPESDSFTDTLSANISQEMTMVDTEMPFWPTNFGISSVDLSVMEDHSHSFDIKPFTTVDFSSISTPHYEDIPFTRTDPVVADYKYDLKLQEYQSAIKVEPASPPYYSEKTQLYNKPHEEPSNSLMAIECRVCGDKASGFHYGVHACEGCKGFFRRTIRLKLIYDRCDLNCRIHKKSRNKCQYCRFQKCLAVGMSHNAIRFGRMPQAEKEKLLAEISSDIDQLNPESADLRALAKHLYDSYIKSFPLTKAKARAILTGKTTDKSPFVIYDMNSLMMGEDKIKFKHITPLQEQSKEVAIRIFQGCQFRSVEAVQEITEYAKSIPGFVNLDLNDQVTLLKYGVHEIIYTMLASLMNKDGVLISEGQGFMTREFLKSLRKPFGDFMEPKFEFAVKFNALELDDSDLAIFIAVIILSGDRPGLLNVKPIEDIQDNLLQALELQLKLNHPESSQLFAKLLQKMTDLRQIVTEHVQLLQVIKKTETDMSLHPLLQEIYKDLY

For `Cc1c(Cl)cccc1[N+](=O)[O-]`, the Potency entry in assay [1], in [2], in assay [3], in assay [4], in assay [5] and in assay [6] was “inactive” each time. Moreover, the Potency entry in assay [7] and in assay [10] was “inactive” each time. The result in assay [8] and in [9] was inactive.

Consider `Nc1cccc2c(=O)[nH][nH]c(=O)c12`, for which the Potency entry in assay [1], in assay [2], in assay [3], in assay [4], in assay [5] and in assay [6] was “inactive” in each case. Besides, the Potency result in [7] and in assay [10] was “inactive” in each case. The compound was called inactive in assay [9].

Regarding `CCc1ccc(C(=O)C(C)CN2CCCCC2)cc1` (centres undefined), the Potency entry in [1], in [2], in assay [3], in [4], in assay [5] and in assay [7] was “inactive” throughout. The Potency result in assay [10] was “inactive”. Besides, in assay [6], the Potency was 23.7 µM (active). Also, the compound was called inactive in assay [9].

Consider `C=CC(C)CCC=C(C)C` (centres undefined), for which the Potency entry in assay [1], in assay [2], in assay [3], in assay [4], in assay [5] and in [6] was “inactive” each time. For the same compound, the Potency result in assay [7] and in assay [10] was “inactive” throughout. In addition, the call in assay [8] and in [9] was inactive.

Take `Cc1ccc2c(Cl)cc(Cl)c(O)c2n1`: the Potency entry in assay [1], in assay [2], in assay [4], in assay [5], in assay [6] and in assay [7] was “inactive” in each case. Further, the Potency entry in assay [10] was “inactive”. Besides, the Potency in assay [3] was 9.52 µM (active). In addition, the compound was called inactive in assay [8] and in [9].

For `CCCCCCCCCCCCCCCCC(=O)O`, the Potency entry in [1], in assay [2], in assay [3], in assay [4], in [5] and in [6] was “inactive” in each case. Also, the Potency result in assay [7] and in assay [10] was “inactive” throughout. Besides, the outcome in [8] and in [9] was inactive.

Take `O=Cc1ccc(Cl)c([N+](=O)[O-])c1`: the Potency entry in assay [1], in [2], in assay [3], in [4], in [5] and in assay [7] was “inactive” each time.

`OCCc1ccncc1`: the Potency entry in assay [1], in assay [2], in [3], in assay [4], in assay [5] and in [6] was “inactive” throughout. The Potency result in [7] and in [10] was “inactive” throughout. Also, the call in assay [9] was inactive.

In the case of `CC(O)C(C)O` (centres undefined), the Potency result in [1], in [2], in [3], in assay [4], in assay [5] and in [6] was “inactive” each time. Also, the Potency result in assay [7] and in assay [10] was “inactive” each time. Also, the outcome in assay [8] and in [9] was inactive.

On to `CC(C)Cc1nccs1`, for which the Potency entry in [1], in assay [2], in assay [3], in assay [4], in [5] and in [6] was “inactive” each time. The Potency entry in assay [7] and in assay [10] was “inactive” in each case. Moreover, the result in assay [8] and in assay [9] was inactive.

Take `Cc1ccccc1CCO`: the Potency result in [1], in [2], in [3], in assay [4], in assay [5] and in assay [6] was “inactive” in each case. Further, the Potency result in [7] and in assay [10] was “inactive” each time. Further, the outcome in assay [9] was inactive.

Take `CC1(C)C(=O)NC(=O)N1CO`: the Potency result in [1], in [2], in assay [3], in assay [4], in assay [5] and in assay [6] was “inactive” in each case. Besides, the Potency result in [7] and in assay [10] was “inactive” in each case. Further, the call in [8] and in assay [9] was inactive.

In the case of `CC(C)NC(=O)c1ccccc1N`, the Potency entry in [1], in [2], in assay [3], in [4], in [5] and in assay [6] was “inactive” throughout. The Potency entry in assay [7] and in [10] was “inactive” throughout. For the same compound, the outcome in [9] was inactive.

For the compound `CCc1cnc(C(=O)O)c(C(=O)O)c1`, the Potency entry in assay [1], in assay [2], in assay [3], in [4], in [5] and in assay [6] was “inactive” throughout. Also, the Potency result in assay [10] is “inactive”. Moreover, the compound was called inactive in assay [8] and in [9].

Consider `COc1cc(CNC(=O)CCCC/C=C/C(C)C)ccc1O`, for which the Potency result in assay [1], in assay [2], in assay [3], in assay [5], in assay [7] and in [10] was “inactive” each time. In assay [6], the Potency was 47.3 µM (active). For the same compound, the result in assay [8] and in [9] was inactive.

In the case of `CCCCC(CC)COCCC#N` (centres undefined), the Potency entry in assay [1], in assay [2], in [3], in assay [5], in assay [6] and in [7] was “inactive” throughout. The Potency result in assay [10] is “inactive”. For the same compound, the call in assay [8] and in assay [9] was inactive.

As to `C[Si](C)(C)O[Si](C)(C)O[Si](C)(C)C`, the Potency entry in assay [1], in assay [2], in [3], in assay [4], in [5] and in assay [7] was “inactive” each time. The Potency entry in [10] was “inactive”. For the same compound, the call in assay [9] was inactive.

Take `CC1(C)CC(=O)CC(C)(C)N1`: the Potency entry in [1], in assay [2], in assay [3], in [4], in assay [6] and in assay [7] was “inactive” each time. Further, in assay [10], the Potency entry was “inactive”. The call in [8] and in [9] was inactive.

Regarding `CCc1ccc2c(c1)C(=O)c1ccccc1C2=O`, the Potency in assay [1] was 27.3 µM (active); in assay [6] it was 34.4 µM (active). In addition, the Potency result in assay [2], in assay [3], in assay [5], in [7] and in assay [10] was “inactive” in each case. Moreover, the compound was called inactive in assay [8] and in assay [9].

With `C=Cc1ccc(C=C)cc1`, the Potency result in assay [1], in assay [2], in assay [3], in assay [4], in assay [6] and in assay [7] was “inactive” in each case. The Potency entry in [10] was “inactive”. The compound was called inactive in [8] and in assay [9].

For `O=C(OCCOCCOCCOC(=O)c1ccccc1)c1ccccc1`, the Potency result in [1], in assay [2], in [3], in assay [4], in assay [5] and in assay [7] was “inactive” throughout. For the same compound, the Potency entry in assay [10] was “inactive”. Further, the call in assay [8] and in assay [9] was inactive.

With `Cc1ccc2ccccc2c1[N+](=O)[O-]`, the Potency entry in assay [1], in assay [2], in assay [3], in [4], in [5] and in assay [7] was “inactive” each time. Further, the Potency entry in assay [10] is “inactive”. Further, the compound was classed as inactive in assay [8] and in assay [9].

As for `CCCC(=O)OCCC(C)C`, the Potency result in assay [1], in [2], in assay [3], in assay [4], in assay [5] and in [10] was “inactive” throughout. For the same compound, the result in [8] and in [9] was inactive.

Consider `Cc1ccc(S(=O)(=O)NC(=O)NC2CCCC2)cc1`, for which the Potency entry in [1], in [2], in [3], in assay [4], in assay [7] and in assay [10] was “inactive” throughout. Moreover, the result in [8] and in [9] was inactive.

Consider `CCCc1nc(C)c2c(=O)[nH]c(-c3cc(S(=O)(=O)N4CCN(CC)CC4)ccc3OCC)nn12`, for which the Potency result in assay [1], in [2], in assay [3], in assay [4] and in assay [10] was “inactive” each time. Also, the result in [8] and in [9] was inactive.
